Results reported in PubChem BioAssay.
The source made the active and inactive calls.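 Rule for the calls: active = RAM network inhibition above 8.4% in each of two replicates, 3 SD over the compound average; inconclusive = above 8.4% inhibition in only one replicate; inactive = 8.4% inhibition or less in each replicate.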

Assay: RAM signaling pathway blockade in yeast – S. cerevisiae, Pdr1DBD-CYC8 efflux-inhibited sensitized strain, primary screen (AID 1298);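 note: 0% = DMSO untreated cells without growth and 100% = 10 µM 1-NA-PP1 full growth; higher means more yeast growth rescued from 5-FOA killing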
Details: S. cerevisiae cbk1-as DSE1-URA3 strain, 5-FOA growth OD615, 2 d; at 50 µM; stronger effect = higher value
With `CCN1C(=O)CSc2ccc(C(=O)OC)cc21` the RAM network inhibition was -0.69% (inactive).
For `CN(C(=O)c1ccc(=O)[nH]c1)C1(C(=O)NC2CCCCC2)CCCCC1`, the RAM network inhibition was 1.66% (inactive).
For `CCN1CCCC1CNC(=O)Cn1cnc2sc(C)c(S(=O)(=O)N3CCC(C)CC3)c2c1=O` (stereo not given), the RAM network inhibition was 4.06% (inactive).
With `CC1(C)CC(=O)c2cc(C(=O)N3CCN(CCO)CC3)c(=O)n(-c3ccc(Cl)cc3)c2C1` the RAM network inhibition was 3.06% (inactive).
With `CCOc1cc(/C=N/n2cnnc2)ccc1OCC(=O)Nc1ccccc1OC` the RAM network inhibition was 2.52% (inactive).
In the case of `Cc1c(NC2=C(Cl)C(=O)N(c3ccccc3)C2=O)c(=O)n(-c2ccccc2)n1C`, the RAM network inhibition is reported as 3.28% (inactive).
For `CCOC(=O)COc1cc2c(C(=O)OCC)c(C)oc2cc1Br`, the RAM network inhibition was 12.8% (inactive).
For `Cc1ccc(NC2=CC(=O)CC(c3ccco3)C2)c(N)c1` (stereo not given), the RAM network inhibition was 2.43% (inactive).
With `Cc1ccc(-c2nn3c(C)nnc3s2)cc1NC(=O)c1ccco1` the RAM network inhibition was 1.06% (inactive).
In the case of `CCCCn1c(C(C)NC(=O)COC)nc2ccccc21` (stereo not given), the RAM network inhibition is reported as 0.2% (inactive).
In the case of `CCCCNC(=O)CS(=O)Cc1nc(-c2cccs2)oc1C` (stereo not given), the RAM network inhibition is reported as 0.54% (inactive).
For `COc1ccc(-c2noc(Cc3ccccc3OC)n2)cc1`, the RAM network inhibition was 1.94% (inactive).
With `O=C(NC1CCCCCC1)C1CCN(S(=O)(=O)c2cccc3cccnc23)CC1` the RAM network inhibition was 1.35% (inactive).
With `Cc1ccsc1C1C2=C(CC(C)(C)CC2=O)Nc2ncnn21` (stereo not given) the RAM network inhibition was 4.28% (inactive).
With `O=C(OC1CCCCC1)c1ccc(NC(=O)c2ccco2)cc1` the RAM network inhibition was 2.81% (inactive).
In the case of `Cc1c(NC(=O)Oc2ccccc2)sc(=S)n1C`, the RAM network inhibition is reported as 0.99% (inactive).
For `CCCC(=O)NCCCc1nc2ccccc2n1CC`, the RAM network inhibition was 0.58% (inactive).
In the case of `CCC(=O)Nc1c2c(nn1-c1ccc(F)cc1)CS(=O)C2` (stereo not given), the RAM network inhibition is reported as 2.18% (inactive).
With `O=C(c1cc(C2CC2)on1)N1CCOCC1` the RAM network inhibition was 2.93% (inactive).
With `COC(=O)c1ccc(NC(=O)c2cnc3scc(C)n3c2=O)cc1` the RAM network inhibition was 2.36% (inactive).
In the case of `Cc1ccnc(Nc2nc3ccccc3o2)n1`, the RAM network inhibition is reported as 4.15% (inactive).
For `NC(=O)c1ccsc1NC(=O)C1CC1`, the RAM network inhibition was 0.32% (inactive).
With `Cn1c(=O)[nH]c(=O)c2c1nc(CN1CCOCC1)n2Cc1ccc(F)cc1` the RAM network inhibition was 2.15% (inactive).
In the case of `CCOc1ccc(N(CC(=O)Nc2ccc(OC)cc2)S(=O)(=O)c2c(C)noc2C)cc1`, the RAM network inhibition is reported as 4.12% (inactive).
For `COCCn1c(=O)[nH]c2cc(C(=O)NCC3CCCO3)ccc2c1=O` (stereo not given), the RAM network inhibition was 1.45% (inactive).
In the case of `CCOC(=O)c1ccc(NC(=O)CSc2nnc(Cn3c(=O)sc4ccccc43)n2C)cc1`, the RAM network inhibition is reported as 3.59% (inactive).
For `COc1ccc(N(CC(=O)NCc2ccc3c(c2)OCO3)S(=O)(=O)c2c(C)nn(C)c2C)cc1`, the RAM network inhibition was 2.04% (inactive).
For `CCOC(=O)C1CCN(c2c(N3CCN(Cc4ccccc4)CC3)c(=O)c2=O)CC1`, the RAM network inhibition was 6.15% (inactive).
With `COc1ccc(NC(=O)C(c2ccccc2)N(C)C(=O)c2cnccn2)cc1` (stereo not given) the RAM network inhibition was 0.05% (inactive).
In the case of `c1cnn(-c2nc(N3CCOCC3)nc(N3CCOCC3)n2)c1`, the RAM network inhibition is reported as -2.04% (inactive).
In the case of `O=C(NCCCN1CCN(c2ccccc2F)CC1)C1CCCN(S(=O)(=O)c2cnc[nH]2)C1` (stereo not given), the RAM network inhibition is reported as 0.21% (inactive).
With `CCOc1ccc(N2CC(=O)SC2=S)cc1` the RAM network inhibition was 7.05% (inactive).
With `O=C(NCCC1=CCCCC1)NC1CCCCC1` the RAM network inhibition was 5.84% (inactive).
For `CCCCNC(=O)Nc1cc(C(=O)OC)ccc1C`, the RAM network inhibition was 7.5% (inactive).
With `Cc1cccc(-c2nnc(-c3ccccc3)o2)c1` the RAM network inhibition was 1.78% (inactive).
For `O=C1CCC(=O)N1c1ccc(CSc2nc3ccccc3[nH]2)cc1`, the RAM network inhibition was 2.24% (inactive).
With `CCCSc1nnc(Cn2c(=O)sc3ccccc32)n1C` the RAM network inhibition was -0.25% (inactive).
With `C=CCSC1=N/C(=C\c2ccc3c(c2)OCO3)C(=O)S1` the RAM network inhibition was 7.07% (inactive).
In the case of `COc1ccc(OC)c2c1sc(=NC(=O)C(C)C)n2C`, the RAM network inhibition is reported as 3% (inactive).
In the case of `CCN(CC)c1cc(C)c2cc(NC(=O)CNC(C)=O)ccc2n1`, the RAM network inhibition is reported as 2.59% (inactive).
